Shown are actives, neighbours in structure and some others; about 3.6% of the full set was active somewhere.
mHTT-CaM PPI inh: mutant huntingtin-calmodulin interaction inhibitors – biochemical, AlphaScreen, primary screen | P42858 | AlphaScreen His-mHTT/GST-CaM binding, luminescence | inhibition, % at 15 µM | 3.6% of 190,000 active
Target sequence (P42858 whole entry, looked up, change not shown): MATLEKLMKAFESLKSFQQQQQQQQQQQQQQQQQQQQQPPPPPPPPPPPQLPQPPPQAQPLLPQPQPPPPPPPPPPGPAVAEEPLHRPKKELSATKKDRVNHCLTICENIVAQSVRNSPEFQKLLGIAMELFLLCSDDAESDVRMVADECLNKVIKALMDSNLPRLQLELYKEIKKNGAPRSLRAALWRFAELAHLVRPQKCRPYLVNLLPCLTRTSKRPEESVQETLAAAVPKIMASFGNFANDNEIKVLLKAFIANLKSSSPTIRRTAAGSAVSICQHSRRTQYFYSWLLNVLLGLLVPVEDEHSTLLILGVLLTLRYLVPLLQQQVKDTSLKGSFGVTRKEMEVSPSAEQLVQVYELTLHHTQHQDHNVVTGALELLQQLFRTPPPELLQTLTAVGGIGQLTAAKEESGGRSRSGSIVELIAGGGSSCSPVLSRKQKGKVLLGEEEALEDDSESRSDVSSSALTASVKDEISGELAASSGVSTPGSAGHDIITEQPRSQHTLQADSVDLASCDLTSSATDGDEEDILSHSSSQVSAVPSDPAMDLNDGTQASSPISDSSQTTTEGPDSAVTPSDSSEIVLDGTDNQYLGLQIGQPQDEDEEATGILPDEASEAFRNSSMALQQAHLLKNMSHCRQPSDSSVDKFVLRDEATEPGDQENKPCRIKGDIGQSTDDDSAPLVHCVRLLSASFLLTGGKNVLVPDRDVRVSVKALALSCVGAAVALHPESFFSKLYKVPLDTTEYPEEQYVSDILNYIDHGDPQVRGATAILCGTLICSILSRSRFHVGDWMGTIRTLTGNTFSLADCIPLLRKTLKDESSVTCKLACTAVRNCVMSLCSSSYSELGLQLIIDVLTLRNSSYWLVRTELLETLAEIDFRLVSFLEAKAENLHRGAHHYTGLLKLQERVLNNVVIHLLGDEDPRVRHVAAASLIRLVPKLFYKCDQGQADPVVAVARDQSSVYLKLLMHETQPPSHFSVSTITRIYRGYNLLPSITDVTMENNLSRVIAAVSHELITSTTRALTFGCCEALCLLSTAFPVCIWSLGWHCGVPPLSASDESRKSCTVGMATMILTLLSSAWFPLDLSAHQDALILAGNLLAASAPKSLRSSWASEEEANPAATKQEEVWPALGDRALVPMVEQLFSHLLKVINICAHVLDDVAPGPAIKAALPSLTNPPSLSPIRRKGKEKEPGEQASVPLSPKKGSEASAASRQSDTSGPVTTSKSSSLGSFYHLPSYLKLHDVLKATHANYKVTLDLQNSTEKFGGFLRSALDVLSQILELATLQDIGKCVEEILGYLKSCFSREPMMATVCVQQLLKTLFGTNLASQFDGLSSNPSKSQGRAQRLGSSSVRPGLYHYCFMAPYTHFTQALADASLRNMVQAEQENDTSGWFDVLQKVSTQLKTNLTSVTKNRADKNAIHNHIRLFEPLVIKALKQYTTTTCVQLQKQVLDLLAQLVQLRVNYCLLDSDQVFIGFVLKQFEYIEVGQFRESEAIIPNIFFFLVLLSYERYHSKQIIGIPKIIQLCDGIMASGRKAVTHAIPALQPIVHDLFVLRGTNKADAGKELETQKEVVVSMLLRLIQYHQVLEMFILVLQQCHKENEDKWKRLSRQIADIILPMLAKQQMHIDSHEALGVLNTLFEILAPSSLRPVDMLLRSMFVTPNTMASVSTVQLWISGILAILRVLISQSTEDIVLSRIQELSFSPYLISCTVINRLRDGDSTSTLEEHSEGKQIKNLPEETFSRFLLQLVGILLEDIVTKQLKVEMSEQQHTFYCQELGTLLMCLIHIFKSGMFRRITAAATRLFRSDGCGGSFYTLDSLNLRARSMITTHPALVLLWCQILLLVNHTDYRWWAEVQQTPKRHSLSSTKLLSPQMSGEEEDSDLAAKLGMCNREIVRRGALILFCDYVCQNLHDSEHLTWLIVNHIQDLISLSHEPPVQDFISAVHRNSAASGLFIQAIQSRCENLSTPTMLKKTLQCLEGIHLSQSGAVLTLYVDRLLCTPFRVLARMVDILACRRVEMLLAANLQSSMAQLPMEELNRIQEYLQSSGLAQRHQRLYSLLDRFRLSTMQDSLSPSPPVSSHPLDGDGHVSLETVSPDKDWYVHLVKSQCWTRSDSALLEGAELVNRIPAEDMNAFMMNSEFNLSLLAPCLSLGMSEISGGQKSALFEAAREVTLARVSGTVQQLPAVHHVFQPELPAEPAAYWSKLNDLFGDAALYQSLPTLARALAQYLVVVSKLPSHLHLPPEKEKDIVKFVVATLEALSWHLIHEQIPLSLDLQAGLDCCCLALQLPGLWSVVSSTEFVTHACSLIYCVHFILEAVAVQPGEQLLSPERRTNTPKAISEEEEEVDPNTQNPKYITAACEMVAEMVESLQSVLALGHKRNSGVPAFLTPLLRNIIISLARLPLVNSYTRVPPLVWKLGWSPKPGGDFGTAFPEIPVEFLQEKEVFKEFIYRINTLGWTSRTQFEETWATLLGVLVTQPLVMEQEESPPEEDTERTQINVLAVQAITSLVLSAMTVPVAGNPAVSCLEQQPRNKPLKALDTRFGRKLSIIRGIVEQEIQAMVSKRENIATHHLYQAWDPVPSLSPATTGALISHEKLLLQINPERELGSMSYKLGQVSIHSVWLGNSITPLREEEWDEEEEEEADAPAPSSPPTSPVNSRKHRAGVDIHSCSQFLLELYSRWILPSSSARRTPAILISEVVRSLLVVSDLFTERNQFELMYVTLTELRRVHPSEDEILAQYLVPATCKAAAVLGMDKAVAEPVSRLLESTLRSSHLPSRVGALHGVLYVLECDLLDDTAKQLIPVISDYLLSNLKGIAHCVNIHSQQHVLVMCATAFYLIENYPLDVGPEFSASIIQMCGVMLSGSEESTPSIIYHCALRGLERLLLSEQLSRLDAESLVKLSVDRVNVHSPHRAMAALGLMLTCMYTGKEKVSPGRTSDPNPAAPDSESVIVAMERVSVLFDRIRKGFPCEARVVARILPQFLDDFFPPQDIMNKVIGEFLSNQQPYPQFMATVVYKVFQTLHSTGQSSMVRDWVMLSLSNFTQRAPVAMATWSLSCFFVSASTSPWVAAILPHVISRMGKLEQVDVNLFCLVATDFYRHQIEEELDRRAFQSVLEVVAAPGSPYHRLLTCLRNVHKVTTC
Pf apPOL block: Pf-apPOL inhibitors, biochemical, fluorescence | Plasmodium falciparum apicoplast DNA polymerase (apPOL) | Recombinant Pf-apPOL, molecular beacon fluorescence, 1.5 h | inhibition, % at 10 µM | 0.25% of 210,000 active | AID 1794808, 2022
A number is an active result. Rule as the data show it: active = inhibition above about 50%; inactive = the rest.

Results for Cc1ccc2cccc(SCc3ccc([N+](=O)[O-])cc3)c2n1 ?
mHTT-CaM PPI inh: inactive; Pf apPOL block: inactive

Results for COc1cc(C2(c3ccc(O)c(OC)c3)C(=O)Nc3ccccc32)ccc1O ?
mHTT-CaM PPI inh: inactive; Pf apPOL block: inactive

How did O=[N+]([O-])c1cccc(CSc2ccc3nnc(-c4ccccn4)n3n2)c1 do in these assays?
mHTT-CaM PPI inh: 97.5; Pf apPOL block: inactive

Results for O=C(CN1CCN(c2ccc(Cl)cc2)CC1)Nc1ccc(Cl)c(C(F)(F)F)c1 ?
mHTT-CaM PPI inh: 51; Pf apPOL block: inactive

What do the screens show for `O=C1OC(/C=C/c2ccccc2)=NC/1=C\c1cccs1`?
mHTT-CaM PPI inh: inactive; Pf apPOL block: inactive

How did CCN(C)c1nc(-c2cccc(F)c2)c2c(N)n(-c3cccc(F)c3)nc2n1 do in these assays?
mHTT-CaM PPI inh: 57; Pf apPOL block: inactive

What do the screens show for `O=C(Nc1cc(F)ccc1F)N1CCC2(CC1)Nc1cc(F)ccc1-n1cccc12`?
mHTT-CaM PPI inh: 59; Pf apPOL block: inactive

Results for COc1ccccc1NC1=CC(=NS(=O)(=O)c2ccc(C)cc2)c2ccccc2C1=O ?
mHTT-CaM PPI inh: 93.0; Pf apPOL block: inactive

How did CN(CC(=O)N1CCc2ccccc21)S(=O)(=O)c1ccc2[nH]c3c(c2c1)CCCC3 do in these assays?
mHTT-CaM PPI inh: inactive; Pf apPOL block: inactive

What do the screens show for `CC(C)c1ccc(S(=O)(=O)N2CCC(c3nc4cccnc4n3C)C2)cc1` (configuration not stated)?
mHTT-CaM PPI inh: inactive; Pf apPOL block: inactive

What do the screens show for `Cc1nc2c(C(=O)NC(C)C)cnn2c(C)c1Cc1cccc(Cl)c1`?
mHTT-CaM PPI inh: 70.0; Pf apPOL block: inactive

Results for CCOc1ccc(S(=O)(=O)Nc2ccc(I)cc2)cc1 ?
mHTT-CaM PPI inh: inactive; Pf apPOL block: inactive

What do the screens show for `CCCOc1ccc(C(=O)Nc2nnc(C3CC(=O)N(c4ccc(OCC)cc4)C3)o2)cc1` (configuration not stated)?
mHTT-CaM PPI inh: inactive; Pf apPOL block: inactive

What do the screens show for `COc1ccc(-c2nc3ccc(C)cn3c2NC(=O)C2CCCC2)cc1`?
mHTT-CaM PPI inh: 50.9; Pf apPOL block: inactive

Results for O=C(Nc1cccc2cccnc12)c1ccccc1O ?
mHTT-CaM PPI inh: inactive; Pf apPOL block: inactive

Results for N#CCC(N)=Nc1sc2c(c1C#N)CCCC2 ?
mHTT-CaM PPI inh: 67; Pf apPOL block: inactive

Results for Cc1cccc(NC(=O)CCc2ccc3nc[nH]c3c2)c1C ?
mHTT-CaM PPI inh: inactive; Pf apPOL block: inactive

Results for CN1CCc2cc(C(CNC(=O)c3ccccc3Br)N3CCOCC3)ccc21 (configuration not stated) ?
mHTT-CaM PPI inh: inactive; Pf apPOL block: inactive

Results for O=C(Nc1nnc(CCS(=O)(=O)c2ccccc2)o1)C1COc2ccccc2O1 (configuration not stated) ?
mHTT-CaM PPI inh: 65.3; Pf apPOL block: inactive

How did COc1ccc(CN2CCc3nc(N4CCN(c5ccccc5)CC4)ncc3C2)cc1 do in these assays?
mHTT-CaM PPI inh: inactive; Pf apPOL block: inactive

What do the screens show for `COc1ccc(-c2nc(-c3cccnc3)no2)cc1F`?
mHTT-CaM PPI inh: inactive; Pf apPOL block: inactive

How did CC(=O)NCc1csc(C2CCN(S(=O)(=O)c3cccc(Cl)c3)CC2)n1 do in these assays?
mHTT-CaM PPI inh: inactive; Pf apPOL block: inactive

What do the screens show for `O=[N+]([O-])c1cc(Cl)ccc1NCn1nnc2ccccc21`?
mHTT-CaM PPI inh: inactive; Pf apPOL block: inactive

What do the screens show for `N#CC1=C(N)C(C#N)(C#N)C(c2cccc(Oc3ccccc3)c2)C2CCCC=C12` (configuration not stated)?
mHTT-CaM PPI inh: 50.0; Pf apPOL block: inactive

How did CC1CC(=O)N(c2ccc(NC3CCCc4ccccc43)c([N+](=O)[O-])c2)C1=O (configuration not stated) do in these assays?
mHTT-CaM PPI inh: inactive; Pf apPOL block: inactive

Results for Fc1ccc(C2=CC(c3cccs3)n3nnnc3N2)cc1 (configuration not stated) ?
mHTT-CaM PPI inh: inactive; Pf apPOL block: inactive

What do the screens show for `COc1ccc(CC(=O)N2CCN(c3cccc(Cl)c3)CC2)cc1`?
mHTT-CaM PPI inh: inactive; Pf apPOL block: inactive

How did CCOC(=O)CC[C@@H]1CC[C@]2(CCCN(S(=O)(=O)c3ccccc3)C2)O1 do in these assays?
mHTT-CaM PPI inh: inactive; Pf apPOL block: inactive

Results for COc1ccccc1C(=O)N1CCc2c(c(C(=O)NCc3ccc(Cl)cc3)nn2C)C1 ?
mHTT-CaM PPI inh: 80; Pf apPOL block: inactive

What do the screens show for `COC(=O)c1cnc2nc(C)ccc2c1Nc1ccc(OC)cc1`?
mHTT-CaM PPI inh: inactive; Pf apPOL block: inactive

Results for COc1ccc(NC(=O)c2c(-c3c(Cl)cccc3Cl)noc2C)c([N+](=O)[O-])c1 ?
mHTT-CaM PPI inh: 53; Pf apPOL block: inactive

What do the screens show for `Cc1sc(NC(=O)c2ccccc2)c(C(=O)NCCN(C)C)c1C`?
mHTT-CaM PPI inh: inactive; Pf apPOL block: inactive

How did COc1ccc(NC(=O)C2CCN(c3ccc(Br)cc3)C2=O)cc1 (configuration not stated) do in these assays?
mHTT-CaM PPI inh: inactive; Pf apPOL block: inactive

What do the screens show for `O=C1Nc2ccc(Br)cc2/C1=C/c1ccc(O)cc1`?
mHTT-CaM PPI inh: 100; Pf apPOL block: inactive

What do the screens show for `COc1coc(C(=O)Nc2ccccc2C(N)=O)cc1=O`?
mHTT-CaM PPI inh: inactive; Pf apPOL block: inactive

Results for COc1cc(OC)c(C2SCCN2S(=O)(=O)c2ccc(Br)cc2)cc1OC (configuration not stated) ?
mHTT-CaM PPI inh: 51.0; Pf apPOL block: inactive

How did CCC(=O)Nc1cccc(-c2noc(C3CCCN(C(=O)c4ccccc4C)C3)n2)c1 (configuration not stated) do in these assays?
mHTT-CaM PPI inh: inactive; Pf apPOL block: inactive

How did CCc1cccc(C)c1NC(=O)CCCC(=O)O do in these assays?
mHTT-CaM PPI inh: inactive; Pf apPOL block: inactive

How did CCCN1N=C(C(=O)N2CCC(C)CC2)S(=O)(=O)c2ccc(C)cc21 do in these assays?
mHTT-CaM PPI inh: inactive; Pf apPOL block: inactive

What do the screens show for `c1ccc(-c2noc(-c3ccco3)n2)nc1`?
mHTT-CaM PPI inh: inactive; Pf apPOL block: inactive

Results for Cc1nn(-c2ccccc2)c(C)c1CNCCCN1CCOCC1 ?
mHTT-CaM PPI inh: inactive; Pf apPOL block: inactive

Results for Cc1ccc(NC(=O)c2ccc(NCCN)c([N+](=O)[O-])c2)cc1Cl ?
mHTT-CaM PPI inh: 53.8; Pf apPOL block: inactive

What do the screens show for `Cn1nc(C(=O)NCc2ccccc2)c2c1CCN(C(=O)c1cccs1)C2`?
mHTT-CaM PPI inh: inactive; Pf apPOL block: inactive

Results for Cc1ccc(NC(=O)C2C(C=C(Cl)Cl)C2(C)C)cc1C (configuration not stated) ?
mHTT-CaM PPI inh: inactive; Pf apPOL block: inactive

How did Cc1cc(F)ccc1NC(=O)Cn1cc2c(n1)CCC(C)C2 (configuration not stated) do in these assays?
mHTT-CaM PPI inh: inactive; Pf apPOL block: inactive

Results for COc1ccc(CN2C(=O)CCC2(C)C(=O)NCCc2ccc(OC)c(OC)c2)c(OC)c1 (configuration not stated) ?
mHTT-CaM PPI inh: inactive; Pf apPOL block: inactive

Results for COc1cc(C2CC(=O)Nc3n[nH]c(-c4ccc(Cl)cc4)c32)cc(OC)c1OC (configuration not stated) ?
mHTT-CaM PPI inh: 100.1; Pf apPOL block: inactive

What do the screens show for `COc1ccc(S(=O)(=O)N=C2C(C)=CC(=O)C(S(=O)(=O)c3ccccc3)=C2C)cc1`?
mHTT-CaM PPI inh: inactive; Pf apPOL block: inactive

Results for COc1ncc(-c2ccc(N3C(c4ccsc4)=Cc4ccc(F)cc4C3CC(=O)c3ccco3)cc2)cn1 (configuration not stated) ?
mHTT-CaM PPI inh: inactive; Pf apPOL block: inactive
